Assay outcomes from PubChem.
hNpr1 antagonist: Natriuretic polypeptide receptor (hNpr1) antagonism - Primary qHTS; Atrial natriuretic peptide receptor 1 (Homo sapiens), P16066; HEK293 hNpr1 GloSensor cGMP, ANP-stimulated luminescence; Potency, µM (series often up to 46.3 µM), for the others: at the top dose activity change, negative = inhibition, actives largely listed as inhibitors; 1.6% of 76,000 active; AID 1347048, 2019; calls by dose curve; note: % is set by controls: 0 for no effect and ±100 for the full control effect; nearly all actives have a fitted effect of over 60% in size
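HEK293 cells stably expressing human Npr1 and cGMP GloSensor pGS-40F, loaded 2 h with 2% GloSensor reagent, given compound 30 min at room temperature. Luminescence read before and 20 min after 0.1 nM hNppA.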
SNCA expr inh: Primary qHTS assay for inhibitors of alpha-synuclein gene (SNCA) expression. HEK-293 SNCA-luciferase knock-in, luminescence, 24 h. Potency, µM (doses to about 57.2 µM), inactives show at the top dose activity change, negative = inhibition, usual class: inhibitors. 0.17% of 140,000 active;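 note: plate controls were DMSO cells for no effect and cell-free wells for full effect; nearly all actives have a fitted effect of over 45% in size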
HEK cytotox: Cytotoxic Profiling in HEK 293 Cell Line of Diverse Libraries Using Quantitative High-Throughput Screening | Potency, µM (series often up to 115 µM), without a hit: at the top dose activity change, negative = cytotoxicity, hits mostly inhibitors | 6.6% of 94,000 active | AID 1345083, 2018 | HEK 293 viability, ATP luminescence (CellTiter-Glo), 48-72 h; note: % is set by controls: 0 for no effect and ±100 for the full control effect; nearly all actives have a fitted effect of over 60% in size
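250 HEK 293 cells/well; compound by pintool; incubated 48 or 72 hr at 37 degree Celsius; CellTiter-Glo added, 10 min RT, luminescence imaged.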
FLuc inh-1: Firefly luciferase inhibition profiling of diverse chemical library using quantitative high-throughput screening. Potency, µM (highest dose often 115 µM), most hits filed as inhibitors. 2.5% of 76,000 active. Luciferin 4-monooxygenase (Photinus pyralis), P08659. AID 1347043, 2019. purified P. pyralis luciferase, luminescence, biochemical; note: % is set by controls: 0 for no effect and ±100 for the full control effect; nearly all actives have a fitted effect of over 65% in size
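Purified 10nM P. pyralis luciferase with 10uM D-luciferin and 10uM ATP in 50mM Tris acetate pH 7.5, 10mM Mg acetate, 0.01% Tween-20, 0.05% BSA. qHTS titration; luminescence read by CCD imager.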
NIH3T3 tox: Cytotoxic Profiling in NIH 3T3 Cell Line of Diverse Libraries Using Quantitative High-Throughput Screening. 4.3% of 94,000 active. Potency, µM (highest dose often 96.7 µM), inactives show top-dose activity change, negative = cytotoxicity, usual class: inhibitors. NIH 3T3 viability, CellTiter-Glo ATP luminescence, 48-72 h. AID 1345082, 2018; note: % is set by controls: 0 for no effect and ±100 for the full control effect; nearly all actives have a fitted effect of over 55% in size
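Viability of NIH 3T3 cells after 48 or 72 hr compound treatment at 37 °C was assessed by CellTiter-Glo, with luminescence imaged following a 10 min room-temperature step.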
HEK293 viab: GF-AFC viability counterscreen for inhibitors of alpha-synuclein gene (SNCA) expression; 0.12% of 150,000 active; AID 1671193, 2021; Potency, µM (doses to about 57.1 µM), without a hit: at the highest dose activity change, negative = cytotoxicity, actives largely listed as cytotoxic; HEK-293-SNCA-luc viability, GF-AFC fluorescence, 24 h;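 note: 0% = DMSO-treated cells and -100% = medium-only wells without cells; nearly all actives have a fitted effect of over 30% in size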
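Cytotoxicity counterscreen: after 24 h compound treatment of genome-edited SNCA-luciferase HEK-293 cells, live-cell protease substrate GF-AFC read by fluorescence after 30 min; activity scaled between DMSO (0%) and medium-only (-100%), curves Hill-fitted.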
FLuc SDR no ATP: Firefly luciferase (FLuc-C-HiBiT) SDR gain of signal screen - without ATP | shares compounds with FLuc inh-1 | Purified FLuc-C-HiBiT, Nano-Glo HiBiT luminescence, no ATP | Potency, µM (titrated, usually from 32.7 µM), without a hit: top-dose activation (signal gain), actives largely listed as activators | 7.8% of 1,300 active; note: nearly all actives have a fitted effect of over 55% in size
FLuc SDR ATP: Firefly luciferase (FLuc-C-HiBiT) SDR gain of signal screen - plus ATP | shares compounds with FLuc inh-1 | purified FLuc-C-HiBiT + ATP, HiBiT complementation luminescence | Potency, µM (doses to about 32.7 µM), without a hit: at the highest dose activation (gain of signal), actives largely listed as activators | 8.7% of 1,300 active | AID 1963319, 2024;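 note: signal reports ligand binding via conformational change of the enzyme rather than luciferase catalysis; % of control where 0% means no effect; nearly all actives have a fitted effect of over 55% in size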
FLuc inh-2: Firefly luciferase (FLuc-C-HiBiT) enzymatic inhibition screen - Functional assay | 42% of 1,300 active | Potency, µM (doses to about 32.7 µM), without a hit: top-dose activity change, negative = inhibition, actives largely listed as inhibitors | purified FLuc-C-HiBiT enzyme, luciferin luminescence | AID 1963320, 2024 | shares compounds with FLuc inh-1; note: % is set by controls: 0 for no effect and ±100 for the full control effect; nearly all actives have a fitted effect of over 70% in size
The depositor's hits bear a star; [ ] = dose if it differs, or a comment. Hits are enriched below; roughly 7.4% of the tested compounds scored in any of these assays. Unless noted, calls come from the whole dose curve; as a rule, active = well fitted curve in the direction sought with a large enough effect; inconclusive = small, poorly fitted or top-dose-only effect, or another doubt; inactive = no such curve, though single readings can be large; an effect the other way counts as inactive or inconclusive. Potency is the fitted concentration of half-maximal effect.

How did Fc1cccc(Nc2nc(-c3ccccc3)no2)c1 do in these assays?
hNpr1 antagonist: inconclusive; SNCA expr inh: 96%; HEK cytotox: inconclusive; FLuc inh-1: 3.2µM*; NIH3T3 tox: inconclusive; HEK293 viab: -15%; FLuc SDR no ATP: 22%; FLuc SDR ATP: 19%; FLuc inh-2: 7µM*

Results for COc1ccc(-c2nc(C)c(CCNC(=O)c3cccs3)s2)cc1 ?
SNCA expr inh: 76%; HEK293 viab: -14%; FLuc SDR no ATP: 24%; FLuc SDR ATP: 17%; FLuc inh-2: inconclusive

Results for COc1ncccc1-c1nccn2c(C3CN(C(=O)c4cc5ccccc5[nH]4)C3)ncc12 ?
hNpr1 antagonist: -24%[70.6 µM]; SNCA expr inh: -4%[87.6 µM]; HEK cytotox: inconclusive; FLuc inh-1: inactive; NIH3T3 tox: -25%[138 µM]; HEK293 viab: 1%[87.6 µM]

How did COc1cccc(-c2ccc(CN)cc2)c1 do in these assays?
SNCA expr inh: 17%[87.6 µM]; HEK cytotox: -29%[172 µM]; NIH3T3 tox: inconclusive; HEK293 viab: 3%[87.6 µM]

How did Cc1ccc(-c2cc3c(=O)n(CCNC(=O)c4ccc(N(C)C)cc4)ccn3n2)c(C)c1 do in these assays?
hNpr1 antagonist: -18%; SNCA expr inh: 95%; HEK cytotox: inconclusive; FLuc inh-1: 2.5µM*; NIH3T3 tox: -16%; HEK293 viab: 0%; FLuc SDR no ATP: 20%; FLuc SDR ATP: 14%; FLuc inh-2: inconclusive

How did CC(C)C(=O)NCC12CCCC=C1N(CC1CC1)C(=O)CC2 (stereo not given) do in these assays?
SNCA expr inh: 14%; HEK cytotox: inactive; NIH3T3 tox: -9%; HEK293 viab: inconclusive

What do the screens show for `CCN1C(=O)CCc2cc(NC(=O)c3cncc(Br)c3)ccc21`?
hNpr1 antagonist: 1%; SNCA expr inh: inconclusive; HEK cytotox: inconclusive; FLuc inh-1: inactive; NIH3T3 tox: -22%; HEK293 viab: 5%

How did CC1=C[C@@H](CN)[C@H](C(C)C)C[C@H]1Cc1nc2ccc(F)cc2[nH]1 do in these assays?
hNpr1 antagonist: -7%[70.6 µM]; SNCA expr inh: -28%[87.6 µM]; HEK cytotox: 79µM*; FLuc inh-1: inactive; NIH3T3 tox: 100µM*; HEK293 viab: inconclusive

How did CCN(CCNC(=O)C1CCCCC(=O)N1)Cc1ccccc1 (stereo not given) do in these assays?
SNCA expr inh: 17%; HEK cytotox: inactive; NIH3T3 tox: 0%; HEK293 viab: 10%

What do the screens show for `Cc1ccccc1-c1cc(-c2c(C)noc2C)cc2c1C(=O)N(C)C2`?
hNpr1 antagonist: -1%[70.6 µM]; SNCA expr inh: 41%[87.6 µM]; HEK cytotox: inconclusive; FLuc inh-1: inactive; NIH3T3 tox: inconclusive; HEK293 viab: -19%[87.6 µM]

How did CCc1c(C)nc2c(-c3cnn(-c4cc(CO)ccn4)c3)c[nH]n2c1=O do in these assays?
HEK293 viab: -3%

Results for O=C1Cc2c(-c3cccc4ccccc34)n[nH]c2CN1CCOc1ccccc1 ?
hNpr1 antagonist: inconclusive; SNCA expr inh: 75%[87.6 µM]; HEK cytotox: 45µM*; FLuc inh-1: 10µM*; NIH3T3 tox: 45µM*; HEK293 viab: -14%[87.6 µM]; FLuc SDR no ATP: 7%[49.3 µM]; FLuc SDR ATP: 10%[49.3 µM]; FLuc inh-2: inconclusive

What do the screens show for `O=C(c1cc2ccc3cccnc3c2[nH]1)N1CCN(c2ccc(Cl)cc2)CC1`?
SNCA expr inh: 10%; HEK293 viab: 15%

How did Cc1cc(NC(=O)c2ccc(CN3CC[C@H](O)C3)cc2)ccc1F do in these assays?
hNpr1 antagonist: 10µM*; SNCA expr inh: inconclusive; HEK cytotox: inconclusive; FLuc inh-1: 0.89µM*; NIH3T3 tox: inconclusive; HEK293 viab: -14%; FLuc SDR no ATP: inconclusive; FLuc SDR ATP: inconclusive; FLuc inh-2: 2µM*

What do the screens show for `O=C(NCCn1ccn2nc(-c3ccc(F)cc3)cc2c1=O)c1ccsc1`?
hNpr1 antagonist: -6%; SNCA expr inh: 101%; HEK cytotox: inconclusive; FLuc inh-1: inactive; NIH3T3 tox: -11%; HEK293 viab: -1%

How did Nc1ccc(-c2nc3ccccc3s2)cc1 do in these assays?
FLuc SDR no ATP: inconclusive; FLuc SDR ATP: inconclusive; FLuc inh-2: 1.8µM*

What do the screens show for `CN(C)S(=O)(=O)N1CC(CNC(=O)C2CC2)C2(CCCCC2)C1` (stereo not given)?
SNCA expr inh: -7%; HEK cytotox: inconclusive; NIH3T3 tox: -27%; HEK293 viab: 1%

How did Cc1ccc(C2=NC3(CCN(C(=O)c4ccccc4C)CC3)ON2)cc1 do in these assays?
hNpr1 antagonist: -12%; SNCA expr inh: -13%; HEK cytotox: inconclusive; FLuc inh-1: inconclusive; NIH3T3 tox: -1%; HEK293 viab: -3%

Results for O=C(Nc1ccc(F)cc1F)c1ccc(-n2cnnc2)cc1 ?
SNCA expr inh: 4%; HEK293 viab: 2%

What do the screens show for `COc1cccc(C(=O)N2CCC(CCOc3ccc(F)cc3)C2)c1` (stereo not given)?
SNCA expr inh: -22%; HEK cytotox: inconclusive; NIH3T3 tox: inconclusive; HEK293 viab: -8%

Results for COC(=O)CNC(=O)c1cc(-c2cccc(C(F)(F)F)c2)nc2c1cnn2C ?
HEK cytotox: -22%; NIH3T3 tox: inconclusive

Results for CC(=O)N1CCN(Cc2ccccc2-c2cccnc2)CC1 ?
SNCA expr inh: -2%[87.6 µM]; HEK cytotox: -1%[172 µM]; NIH3T3 tox: -13%[138 µM]; HEK293 viab: 3%[12.5 µM]
